# Data: PubChem BioAssay (EPA / NIEHS)
# Inconclusive results are not listed. Some structures have more than one record in an assay (separate samples or runs), and their calls can disagree. The source made the active and inactive calls. Rule for the calls, unless noted: active = hit-call score of the fitted dose curve at least 0.9, where 1 is the maximum; inconclusive = response in the unintended direction; inactive = score below 0.9.
# Tests used:
# [1] = ATG_M_19_CIS: Attagene CIS-FACTORIAL HepG2 Assay for M19 Transcription Factor (Internal Marker) (AID 2282939; active = hit-call score of the fitted dose curve at least 0.9, where 1 is the maximum; inactive = score below 0.9); settings: HepG2 Attagene CIS-FACTORIAL M19 internal marker reporter; actives raise or lower the signal
# How it was run: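 HepG2 cells transiently transfected with cis-regulated multiplexed reporter units, dosed 24 h. Reporter mRNA quantified by RT-PCR and capillary electrophoresis; internal background marker fitted bidirectionally versus DMSO.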
# [2] = ATG_GATA_CIS: Attagene CIS-FACTORIAL HepG2 Assay for human GATA Binding Protein (AID 2282944; active = hit-call score of the fitted dose curve at least 0.9, where 1 is the maximum; inactive = score below 0.9); settings: HepG2 GATA cis-element reporter, Attagene multiplex mRNA; actives raise or lower the signal
# How it was run: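 HepG2 cells transiently transfected with multiplexed cis-element reporter units measure endogenous GATA activity; after 24 h compound exposure, reporter mRNA quantified by RT-PCR and capillary electrophoresis. Changes fitted in both directions vs DMSO.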
# [3] = biological target: Paired box protein Pax-6 (Homo sapiens) (UniProt P26367); assay: ATG_Pax6_CIS: Attagene CIS-FACTORIAL HepG2 Assay for human Paired Box 6 (PAX6) (AID 2282956; active = hit-call score of the fitted dose curve at least 0.9, where 1 is the maximum; inactive = score below 0.9); settings: HepG2 CIS-FACTORIAL PAX6 reporter transcription, RNA readout; actives raise or lower the signal
# Paired box protein Pax-6 (Homo sapiens), sequence (P26367 whole entry, looked up): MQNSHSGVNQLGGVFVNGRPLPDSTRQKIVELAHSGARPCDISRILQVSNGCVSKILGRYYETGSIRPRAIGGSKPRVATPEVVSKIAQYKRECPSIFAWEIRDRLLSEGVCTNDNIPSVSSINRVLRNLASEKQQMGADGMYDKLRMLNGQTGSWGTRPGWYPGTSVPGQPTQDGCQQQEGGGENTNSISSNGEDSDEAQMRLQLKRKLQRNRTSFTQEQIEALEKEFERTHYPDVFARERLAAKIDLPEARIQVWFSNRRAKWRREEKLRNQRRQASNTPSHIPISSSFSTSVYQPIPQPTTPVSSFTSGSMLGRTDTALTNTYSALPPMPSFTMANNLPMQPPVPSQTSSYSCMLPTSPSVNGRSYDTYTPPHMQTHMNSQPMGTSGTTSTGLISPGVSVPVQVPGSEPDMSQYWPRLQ
# How it was run: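 Fluorescent RT-PCR products separated by capillary electrophoresis report PAX6-linked promoter mRNA in HepG2 cells 24 h post-dose. Curves fitted bidirectionally, DMSO as negative control.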
# [4] = ATG_TA_CIS: Attagene CIS-FACTORIAL HepG2 Assay for human TA Basal Promoter (AID 2282964; active = hit-call score of the fitted dose curve at least 0.9, where 1 is the maximum; inactive = score below 0.9); settings: HepG2 Attagene CIS-factorial TA basal promoter reporter; actives raise or lower the signal
# How it was run: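 HepG2 cells transiently transfected with multiple reporter units under cis promoter elements, reporting endogenous transcription factor activity; this endpoint tracks the TA basal promoter as background control. Reporter mRNA after 24 h dosing measured by RT-PCR/capillary electrophoresis; bidirectional fits versus DMSO.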
# [5] = biological target: Hepatocyte nuclear factor 4-alpha (Homo sapiens) (UniProt P41235); assay: ATG_HNF4a_TRANS: Attagene TRANS-FACTORIAL HepG2 Assay for human Hepatocyte Nuclear Factor 4 alpha (HNF4a) (AID 2282982); settings: HepG2 HNF4a transactivation reporter, mRNA readout
# Hepatocyte nuclear factor 4-alpha (Homo sapiens), sequence (P41235 whole entry, looked up): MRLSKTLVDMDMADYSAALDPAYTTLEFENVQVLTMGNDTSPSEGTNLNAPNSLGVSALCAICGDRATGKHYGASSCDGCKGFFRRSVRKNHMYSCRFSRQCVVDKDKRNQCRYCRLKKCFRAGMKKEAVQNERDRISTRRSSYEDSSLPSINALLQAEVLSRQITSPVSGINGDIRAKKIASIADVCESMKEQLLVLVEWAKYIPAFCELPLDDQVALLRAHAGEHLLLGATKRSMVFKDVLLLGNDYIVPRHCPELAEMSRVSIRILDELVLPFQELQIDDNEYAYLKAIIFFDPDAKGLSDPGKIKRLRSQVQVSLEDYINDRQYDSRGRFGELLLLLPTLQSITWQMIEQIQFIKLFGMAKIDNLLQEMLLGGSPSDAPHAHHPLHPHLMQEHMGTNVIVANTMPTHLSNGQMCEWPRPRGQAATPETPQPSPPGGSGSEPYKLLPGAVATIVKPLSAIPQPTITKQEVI
# How it was run: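 Transient MRTU transfection of HepG2, 24 h dosing. Readout: reporter mRNA via RT-PCR + capillary electrophoresis, fluorescence; activity fit upward relative to DMSO control.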
# [6] = ATG_M_32_TRANS: Attagene TRANS-FACTORIAL HepG2 Assay for M32 Transcription Factor (Internal Marker) (AID 2282984); settings: HepG2 Attagene TRANS M32 internal marker reporter
# How it was run: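 Read-out: fluorescent reporter cDNA fragments resolved by capillary electrophoresis after RT-PCR of total RNA. Transfected HepG2 cells were exposed to chemical for 24 h. Activity scored in the positive direction relative to DMSO.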
# [7] = ATG_NFI_CIS: Attagene CIS-FACTORIAL HepG2 Assay for human Nuclear Factor I (NFI) (AID 2282989; active = hit-call score of the fitted dose curve at least 0.9, where 1 is the maximum; inactive = score below 0.9); settings: HepG2 cis-regulatory reporter, NFI response element transcription; actives raise or lower the signal
# How it was run: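 Endogenous TF activity in HepG2 cells transiently transfected with cis-element-driven multiplexed reporter units, read 24 h after dosing. Reporter mRNA quantified by RT-PCR, 6-FAM labelling, HpaI digestion and capillary electrophoresis; bidirectional fit versus DMSO.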
# [8] = biological target: Retinoic acid receptor RXR-alpha (Homo sapiens) (UniProt P19793); assay: ATG_RXRa_TRANS: Attagene TRANS-FACTORIAL HepG2 Assay for human Retinoid X Receptor alpha (RXRa) (AID 2283012)
# Retinoic acid receptor RXR-alpha (Homo sapiens), sequence (P19793 whole entry, looked up, the tested form may be a part): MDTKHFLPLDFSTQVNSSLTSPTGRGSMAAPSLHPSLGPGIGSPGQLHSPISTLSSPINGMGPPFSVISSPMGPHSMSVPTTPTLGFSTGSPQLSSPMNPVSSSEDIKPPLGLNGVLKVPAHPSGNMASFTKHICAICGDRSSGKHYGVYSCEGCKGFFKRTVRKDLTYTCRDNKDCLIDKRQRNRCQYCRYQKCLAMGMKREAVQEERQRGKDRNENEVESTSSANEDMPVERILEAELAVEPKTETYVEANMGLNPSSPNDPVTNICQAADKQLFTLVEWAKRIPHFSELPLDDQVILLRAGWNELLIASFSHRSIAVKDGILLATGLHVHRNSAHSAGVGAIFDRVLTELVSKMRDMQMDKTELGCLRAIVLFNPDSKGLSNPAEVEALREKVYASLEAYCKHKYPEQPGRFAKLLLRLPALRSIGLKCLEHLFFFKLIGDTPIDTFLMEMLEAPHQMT
# How it was run: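 Chimeric NR-GAL4 trans-activation in HepG2, 24 h treatment; reporter transcripts quantified by fluorescence on capillary electrophoresis, analysed for upward change from DMSO.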
# [9] = ATG_GRE_CIS: Attagene CIS-FACTORIAL HepG2 Assay for human Glucocorticoid Response Elements (GRE) (AID 2282947; active = hit-call score of the fitted dose curve at least 0.9, where 1 is the maximum; inactive = score below 0.9); settings: HepG2 GRE cis-reporter, Attagene multiplex mRNA; actives raise or lower the signal
# How it was run: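 Read-out: fluorescent reporter-transcript fragments separated by capillary electrophoresis after RT-PCR. Transiently transfected HepG2 cells carrying cis-element-driven reporter units were dosed for 24 h; gain or loss of signal fitted against DMSO control.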
# [10] = biological target: Hepatocyte nuclear factor 6 (Homo sapiens) (UniProt Q9UBC0); assay: ATG_HNF6_CIS: Attagene CIS-FACTORIAL HepG2 Assay for human Hepatocyte Nuclear Factor 6 (HNF6) (AID 2282952; active = hit-call score of the fitted dose curve at least 0.9, where 1 is the maximum; inactive = score below 0.9); settings: HepG2 Attagene cis-factorial HNF6 reporter transcription; actives raise or lower the signal
# Hepatocyte nuclear factor 6 (Homo sapiens), sequence (Q9UBC0 whole entry, looked up): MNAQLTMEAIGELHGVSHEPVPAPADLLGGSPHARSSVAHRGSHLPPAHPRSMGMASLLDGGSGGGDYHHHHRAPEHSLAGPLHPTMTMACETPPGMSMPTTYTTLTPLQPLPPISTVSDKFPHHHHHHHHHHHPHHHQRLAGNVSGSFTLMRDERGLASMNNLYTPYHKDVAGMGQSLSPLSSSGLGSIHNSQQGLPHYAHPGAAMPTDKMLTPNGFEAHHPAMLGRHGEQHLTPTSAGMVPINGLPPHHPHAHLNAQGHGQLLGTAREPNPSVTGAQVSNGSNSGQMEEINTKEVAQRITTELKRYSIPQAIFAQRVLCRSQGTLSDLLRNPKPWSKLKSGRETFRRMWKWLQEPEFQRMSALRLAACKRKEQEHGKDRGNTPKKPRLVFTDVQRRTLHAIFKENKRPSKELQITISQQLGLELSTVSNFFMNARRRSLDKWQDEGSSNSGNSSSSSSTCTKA
# How it was run: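 Endogenous transcription factor activity in human HepG2 liver cells was captured through cis-regulated reporter constructs. After 24 h treatment, reporter mRNA was measured by RT-PCR with capillary electrophoresis, and activity was fitted in both directions relative to DMSO.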
# [11] = ATG_PBREM_CIS: Attagene CIS-FACTORIAL HepG2 Assay for human Phenobarbital-responsive Enhancer Module (PBREM) (AID 2282955; active = hit-call score of the fitted dose curve at least 0.9, where 1 is the maximum; inactive = score below 0.9); settings: HepG2 PBREM cis-reporter, Attagene multiplexed transcription; actives raise or lower the signal
# How it was run: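 HepG2 cells transiently transfected with multiple cis-regulated reporter transcription units; endogenous factor activity at the PBREM element measured as reporter mRNA 24 h after dosing, via RT-PCR and capillary electrophoresis of fluorescent fragments; bidirectional fitting versus DMSO.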
# [12] = ATG_NF_kB_CIS: Attagene CIS-FACTORIAL HepG2 Assay for human Nuclear Factor Kappa B (NF-kB) (AID 2282991; active = hit-call score of the fitted dose curve at least 0.9, where 1 is the maximum; inactive = score below 0.9); settings: HepG2 Attagene cis-factorial NF-kB reporter mRNA; actives raise or lower the signal
# How it was run: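 HepG2 cells transiently transfected with multiplexed cis-element reporter units measuring endogenous transcription factor activity; reporter mRNA read 24 h after dosing by RT-PCR, fluorescent labelling, HpaI digestion and capillary electrophoresis. Bidirectional fit against DMSO baseline.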
# [13] = biological target: Cellular tumor antigen p53 (Homo sapiens) (UniProt P04637); assay: TOX21_p53_BLA_p2_ratio: Tox21 HCT-116 p53 Agonism Beta-lactamase Assay, Ratio, Phase 2 (AID 2283592)
# Cellular tumor antigen p53 (Homo sapiens), sequence (P04637 whole entry, looked up): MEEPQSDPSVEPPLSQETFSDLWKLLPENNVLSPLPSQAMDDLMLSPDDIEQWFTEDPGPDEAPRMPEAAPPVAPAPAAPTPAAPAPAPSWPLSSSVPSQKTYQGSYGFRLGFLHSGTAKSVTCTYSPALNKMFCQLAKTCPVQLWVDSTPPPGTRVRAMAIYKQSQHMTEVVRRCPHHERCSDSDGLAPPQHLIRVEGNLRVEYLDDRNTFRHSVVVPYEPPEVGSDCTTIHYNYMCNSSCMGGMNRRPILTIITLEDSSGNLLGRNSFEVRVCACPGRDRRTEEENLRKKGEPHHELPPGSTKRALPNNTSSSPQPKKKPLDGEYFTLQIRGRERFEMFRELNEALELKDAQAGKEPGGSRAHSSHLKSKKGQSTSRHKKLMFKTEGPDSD
# How it was run: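 Cleaved-to-uncleaved substrate ratio (460 vs 530 nm) measured in HCT116 cells with an inducible beta-lactamase reporter linked to p53 activity. Compounds incubated 16 h at 37C before 2 h room-temperature CCF4-AM loading.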
# [14] = biological target: Cellular tumor antigen p53 (Homo sapiens) (UniProt P04637); assay: TOX21_p53_BLA_p3_ratio: Tox21 HCT-116 p53 Agonism Beta-lactamase Assay, Ratio, Phase 3 (AID 2283596)
# How it was run: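 Cells were seeded at 4000/well, rested 5 h at 37C, then dosed with DMSO compound solutions (217-fold dilution) for 16 h. CCF4-AM substrate was loaded for 2 h at room temperature, and the 460/530 nm emission ratio was fitted for gain of signal versus DMSO.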
# [15] = biological target: Cellular tumor antigen p53 (Homo sapiens) (UniProt P04637); assay: TOX21_p53_BLA_p4_ratio: Tox21 HCT-116 p53 Agonism Beta-lactamase Assay, Ratio, Phase 4 (AID 2283601)
# How it was run: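 HCT-116 p53 beta-lactamase reporter cells (4000/well) preincubated 5 h, then compound (217-fold dilution of DMSO stock) for 16 h at 37C. CCF4-AM substrate added 2 h at room temperature; 460/530 nm emission ratio fitted upward versus DMSO.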
# [16] = biological target: human Retinoid X Receptor beta (RXRb), RXRB (gene 6257) (UniProt P28702); assay: ATG_RXRb_TRANS: Attagene TRANS-FACTORIAL HepG2 Assay for human Retinoid X Receptor beta (RXRb) (AID 2283013)
# human Retinoid X Receptor beta (RXRb), RXRB (gene 6257), sequence (P28702 whole entry, looked up, the tested form may be a part): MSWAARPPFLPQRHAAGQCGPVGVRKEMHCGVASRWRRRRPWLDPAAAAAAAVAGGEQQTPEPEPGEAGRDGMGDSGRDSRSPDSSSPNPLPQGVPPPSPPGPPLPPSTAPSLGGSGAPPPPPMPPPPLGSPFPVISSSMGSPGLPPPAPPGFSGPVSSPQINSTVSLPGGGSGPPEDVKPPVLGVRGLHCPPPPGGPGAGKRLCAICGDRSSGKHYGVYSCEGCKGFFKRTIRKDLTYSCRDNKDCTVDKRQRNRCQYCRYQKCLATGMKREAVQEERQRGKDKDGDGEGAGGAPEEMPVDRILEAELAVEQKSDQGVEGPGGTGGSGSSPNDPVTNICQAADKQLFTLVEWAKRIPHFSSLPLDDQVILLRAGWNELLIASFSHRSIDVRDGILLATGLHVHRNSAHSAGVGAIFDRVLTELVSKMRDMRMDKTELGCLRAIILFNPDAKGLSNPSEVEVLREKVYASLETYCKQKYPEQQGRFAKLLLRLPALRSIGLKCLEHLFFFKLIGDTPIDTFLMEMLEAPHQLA
# How it was run: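 After a 24 h incubation with test chemical, transfected HepG2 cells carrying NR-Gal4 fusions and GAL4-UAS reporter transcription units yield RNA whose reporter cDNA is FAM-labelled, HpaI-cut and sized by capillary electrophoresis; increases over DMSO are scored.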
# [17] = biological target: human Vitamin D Receptor (VDR), VDR (gene 7421) (UniProt P11473); assay: ATG_VDR_TRANS: Attagene TRANS-FACTORIAL HepG2 Assay for human Vitamin D Receptor (VDR) (AID 2283022)
# human Vitamin D Receptor (VDR), VDR (gene 7421), sequence (P11473 whole entry, looked up, the tested form may be a part): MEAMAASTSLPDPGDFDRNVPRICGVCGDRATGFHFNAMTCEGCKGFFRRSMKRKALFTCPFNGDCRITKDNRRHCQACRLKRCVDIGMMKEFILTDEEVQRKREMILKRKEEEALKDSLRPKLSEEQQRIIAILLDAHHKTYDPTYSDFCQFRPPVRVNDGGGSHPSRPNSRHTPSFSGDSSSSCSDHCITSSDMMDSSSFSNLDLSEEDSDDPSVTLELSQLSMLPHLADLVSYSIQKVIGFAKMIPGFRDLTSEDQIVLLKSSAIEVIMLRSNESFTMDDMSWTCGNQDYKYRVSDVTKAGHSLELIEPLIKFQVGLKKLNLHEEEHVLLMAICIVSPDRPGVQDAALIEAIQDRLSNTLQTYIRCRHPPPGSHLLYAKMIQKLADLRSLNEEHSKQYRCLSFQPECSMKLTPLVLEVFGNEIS
# How it was run: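 Fluorescence of labelled reporter cDNA fragments, resolved by capillary electrophoresis, gives mRNA induction after 24 h treatment of HepG2 cells carrying transfected Gal4-fusion reporter units. Activity is fitted in the positive direction with DMSO as baseline.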
# [18] = TOX21_p53_BLA_p2_viability: Viability Assessment in the Tox21 HCT-116 p53 Agonism Beta-lactamase Assay, Phase 2 (AID 2283591);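 note: compound exposure lasted 16 h at 37 °C; actives lower the ATP signal meaning cytotoxicity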
# How it was run: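 HCT116 p53-bla cells, 4000/well, dosed after 5 h plating (217-fold dilution of DMSO stocks) and incubated 16 h at 37C. Viability taken as cellular ATP by CellTiter-Glo luminescence after 30 min RT; signal loss marks cytotoxicity.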
# [19] = biological target: Cellular tumor antigen p53 (Homo sapiens) (UniProt P04637); assay: TOX21_p53_BLA_p5_ratio: Tox21 HCT-116 p53 Agonism Beta-lactamase Assay, Ratio, Phase 5 (AID 2283599)
# How it was run: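 HCT-116 p53-bla cells (4000/well) plated 5 h, dosed with compound (217-fold DMSO dilution) for 16 h at 37 C; CCF4-AM substrate 2 h at room temperature. Activity is the 460/530 nm emission ratio (405 nm excitation), fitted in gain-of-signal direction versus DMSO.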
# [20] = ATG_M_06_TRANS: Attagene TRANS-FACTORIAL HepG2 Assay for M06 Transcription Factor (Internal Marker) (AID 2282983); settings: HepG2 Attagene TRANS M06 internal marker reporter;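 note: reporter transcript level by RT-PCR then capillary electrophoresis fluorescence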
# How it was run: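 Human liver HepG2 cells bearing transiently transfected chimeric NR-GAL4 reporter units were treated with chemicals for 24 h. Total RNA was reverse-transcribed, reporter sequences amplified and labelled, then quantified by capillary electrophoresis. Activity was fitted upward relative to DMSO.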
compound,measurement,setting,value
CC[N+](CC)(CC(=O)Nc1c(C)cccc1C)Cc1ccccc1,outcome,[1],inactive
same,outcome,[2],inactive
same,outcome,[3],inactive
same,outcome,[4],inactive
same,outcome,[5],inactive
same,outcome,[6],inactive
same,outcome,[7],inactive
same,outcome,[8],inactive
O=C(C(=O)c1ccccc1)c1ccccc1,outcome,[2],inactive
same,outcome,[9],inactive
same,outcome,[10],inactive
same,outcome,[11],inactive
same,outcome,[3],inactive
same,outcome,[4],inactive
same,outcome,[5],inactive
same,outcome,[6],inactive
same,outcome,[12],inactive
same,outcome,[13],inactive
same,outcome,[14],inactive
same,outcome,[15],inactive
CC(C)(C)NC(=O)[C@@H]1CN(Cc2cccnc2)CCN1C[C@@H](O)C[C@@H](Cc1ccccc1)C(=O)N[C@H]1c2ccccc2C[C@H]1O,outcome,[2],inactive
same,outcome,[9],inactive
same,outcome,[11],inactive
same,outcome,[4],inactive
same,outcome,[8],inactive
same,outcome,[16],inactive
same,outcome,[17],inactive
same,AC50,[18],36.3 µM (active)
same,AC50,[13],40.8 µM (active)
same,outcome,[13],inactive
same,outcome,[14],inactive
same,AC50,[19],43.8 µM (active)
same,outcome,[19],inactive
same,AC50,[15],39.8 µM (active)
CCO[Si](OCC)(OCC)c1ccccc1,outcome,[1],inactive
same,outcome,[2],inactive
same,outcome,[9],inactive
same,outcome,[10],inactive
same,outcome,[3],inactive
same,outcome,[4],inactive
same,outcome,[20],inactive
same,outcome,[6],inactive
same,outcome,[8],inactive
same,outcome,[16],inactive
same,outcome,[17],inactive
same,outcome,[18],inactive
same,outcome,[14],inactive
same,outcome,[19],inactive
same,outcome,[15],inactive
CN(C)CCC(c1ccc(Cl)cc1)c1ccccn1 (stereo unspecified),outcome,[1],inactive
same,outcome,[2],inactive
same,outcome,[9],inactive
same,outcome,[3],inactive
same,outcome,[20],inactive
same,outcome,[6],inactive
same,outcome,[7],inactive
same,outcome,[12],inactive
same,outcome,[18],inactive
same,outcome,[14],inactive
Brc1ccc(Oc2ccc(Br)cc2)cc1,outcome,[2],inactive
same,outcome,[9],inactive
same,outcome,[10],inactive
same,outcome,[11],inactive
same,outcome,[3],inactive
same,outcome,[4],inactive
same,outcome,[6],inactive
same,outcome,[8],inactive
same,outcome,[16],inactive
same,outcome,[17],inactive
same,outcome,[18],inactive
same,outcome,[13],inactive
same,outcome,[14],inactive
same,outcome,[19],inactive
same,outcome,[15],inactive
CC(O)(P(=O)(O)O)P(=O)(O)O,outcome,[1],inactive
same,outcome,[2],inactive
same,outcome,[3],inactive
same,outcome,[20],inactive
same,outcome,[7],inactive
same,outcome,[8],inactive
same,outcome,[16],inactive
C[Si](C)(C)O[Si](C)(C)O[Si](C)(C)C,outcome,[1],inactive
same,outcome,[10],inactive
same,outcome,[11],inactive
same,outcome,[4],inactive
same,outcome,[20],inactive
same,outcome,[7],inactive
same,outcome,[12],inactive
same,outcome,[17],inactive
same,outcome,[18],inactive
same,outcome,[13],inactive
same,outcome,[14],inactive
same,outcome,[19],inactive
same,outcome,[15],inactive
O=C(O)c1ccccc1C(=O)O,outcome,[1],inactive
same,outcome,[2],inactive
same,outcome,[9],inactive
same,outcome,[10],inactive
same,outcome,[11],inactive
same,outcome,[3],inactive
same,outcome,[5],inactive
same,outcome,[20],inactive
same,outcome,[6],inactive
same,outcome,[7],inactive
same,outcome,[12],inactive
same,outcome,[8],inactive
same,outcome,[16],inactive
same,outcome,[18],inactive
same,outcome,[13],inactive
same,outcome,[14],inactive
same,outcome,[19],inactive
same,outcome,[15],inactive
CCC(C)C1N=C(C)C(C)S1 (stereo unspecified),outcome,[1],inactive
same,outcome,[2],inactive
same,outcome,[9],inactive
same,outcome,[10],inactive
same,outcome,[3],inactive
same,outcome,[4],inactive
same,outcome,[20],inactive
same,outcome,[6],inactive
same,outcome,[7],inactive
same,outcome,[12],inactive
same,outcome,[8],inactive
same,outcome,[16],inactive
same,outcome,[18],inactive
same,outcome,[14],inactive
same,outcome,[19],inactive
same,outcome,[15],inactive
COc1ccc(C(=O)c2ccccc2O)c(O)c1,outcome,[13],inactive
same,outcome,[14],inactive
same,outcome,[19],inactive
same,outcome,[15],inactive
CCCCC(CC)COC(=O)C=Cc1ccc(OC)cc1 (stereo unspecified),outcome,[18],inactive
same,outcome,[13],inactive
same,outcome,[14],inactive
same,outcome,[19],inactive
